Source: PubChem BioAssay (NCI)
The panel holds about 79,000 compounds, 15% with a hit somewhere; the sample as a whole holds those more often. Activity calls are given as the source filed them. Rule as the data show it: active = growth inhibition above about 70%; inactive = the rest.

Experiments:
[1] = NCI Yeast Anticancer Drug Screen. Data for the rad52 strain (AID 147);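 also: 0% = growth of vehicle-treated control cultures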; details: S. cerevisiae rad52 mutant growth inhibition, stronger effect = higher value
In short: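 Here a repair-compromised yeast strain receives each compound; its growth is then quantified and normalised to vehicle-only controls.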

[2] = NCI Yeast Anticancer Drug Screen. Data for the wt1 strain (AID 149);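 also: 0% = growth of vehicle-treated wt1 cultures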; details: S. cerevisiae wt1 strain (SPY 50644) growth inhibition, stronger effect = higher value
In short: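 Using yeast strain wt1, compound-induced growth inhibition was determined against vehicle-treated cultures.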

[3] = NCI Yeast Anticancer Drug Screen. Data for the rad50EPP+ strain (AID 151);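 also: 0% = growth of vehicle-treated control cultures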; details: S. cerevisiae rad50 mutant strain, stronger effect = higher value
In short: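 Read-out is yeast growth inhibition relative to vehicle; cells used were the rad50EPP+ strain.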

[4] = NCI Yeast Anticancer Drug Screen. Data for the mgt1 strain (AID 153); details: S. cerevisiae mgt1 mutant growth inhibition, stronger effect = higher value
In short: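 Measured: inhibition of mgt1 yeast growth by compound, normalized to vehicle-treated cultures.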

[5] = NCI Yeast Anticancer Drug Screen. Data for the rad50 strain (AID 155);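 also: 0% = growth of vehicle-only cultures of the same strain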; details: S. cerevisiae rad50 strain growth inhibition, stronger effect = higher value
In short: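 Relative growth inhibition (compound vs vehicle) was measured in yeast with a defined repair-gene alteration.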

[6] = NCI Yeast Anticancer Drug Screen. Data for the mec2-1 strain (AID 157); details: S. cerevisiae mec2-1 strain, stronger effect = higher value
In short: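 Using mec2-1 yeast: add compound, measure growth, express inhibition versus vehicle-treated cultures.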

[7] = NCI Yeast Anticancer Drug Screen. Data for the rad14 strain (AID 159);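 also: 0% = growth of vehicle-treated control cultures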; details: S. cerevisiae rad14 strain growth inhibition, stronger effect = higher value
In short: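 Screen for anticancer potential: a yeast strain altered in DNA damage repair is grown with compound, and reduced growth is quantified against vehicle controls.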

[8] = NCI Yeast Anticancer Drug Screen. Data for the sgs1 mgt1 strain (AID 161);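 also: 0% = growth of cultures given vehicle only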; details: S. cerevisiae sgs1 mgt1 strain, stronger effect = higher value
In short: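 Yeast cells carrying a defined DNA-repair defect were exposed to test compounds. Growth inhibition was measured relative to vehicle-treated controls.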

[9] = NCI Yeast Anticancer Drug Screen. Data for the CLN2oe strain (AID 163);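 also: 0% = growth of vehicle-only control cultures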; details: S. cerevisiae CLN2oe strain, stronger effect = higher value
In short: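 Whole-cell yeast growth assay. A strain engineered for altered cell-cycle control received compound, and inhibition relative to vehicle-treated cultures was recorded.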

[10] = NCI Yeast Anticancer Drug Screen. Data for the cln2 rad14 strain (AID 165);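 also: 0% = growth equal to vehicle treated cultures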; details: S. cerevisiae cln2 rad14 strain, stronger effect = higher value
In short: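 Yeast strain cln2 rad14, bearing defects in cell cycle control and DNA repair, serves as the test system; values reflect growth inhibition compared with vehicle.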

[11] = NCI Yeast Anticancer Drug Screen. Data for the bub3 strain (AID 167); details: S. cerevisiae bub3 mutant strain, stronger effect = higher value
In short: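 Screening used yeast with an engineered genetic alteration affecting cell cycle control. Compound-exposed cultures were compared with vehicle cultures, and reduced growth was taken as inhibition.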

[12] = NCI Yeast Anticancer Drug Screen. Data for the wt2 strain (AID 169);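 also: 0% = growth of vehicle-treated yeast cultures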; details: S. cerevisiae wt2 strain growth inhibition, stronger effect = higher value
In short: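 Treated yeast vs. vehicle-treated yeast: growth inhibition determined.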

[13] = NCI Yeast Anticancer Drug Screen. Data for the mlh1 strain (AID 171);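 also: 0% = growth of vehicle-treated control cultures of the same strain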; details: S. cerevisiae mlh1 strain growth inhibition, stronger effect = higher value
In short: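 A yeast strain with a defined genetic lesion serves as the test organism. Cultures receive compound or vehicle, and growth is measured.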

[14] = NCI Yeast Anticancer Drug Screen. Data for the sgs1 strain (AID 173);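 also: 0% = growth of vehicle-only control cultures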; details: S. cerevisiae sgs1 mutant, stronger effect = higher value
In short: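 A genetically defined yeast mutant is incubated with the test compound, and its growth is compared to that of the same strain given vehicle.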

[15] = NCI Yeast Anticancer Drug Screen. Data for the mlh1 rad18 strain (AID 175); details: S. cerevisiae mlh1 rad18 strain growth inhibition, stronger effect = higher value
In short: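 Steps: expose repair-defective yeast to compound; measure growth; express inhibition against vehicle-treated controls.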

[16] = NCI Yeast Anticancer Drug Screen. Data for the rad18 strain (AID 177); details: S. cerevisiae rad18 mutant growth inhibition, stronger effect = higher value
In short: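 Measured value is growth inhibition of a yeast strain bearing a DNA repair alteration, referenced to vehicle-treated cells.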

[17] = at 5.0 µM (retest, dose inferred, filed as 0.5)
[18] = at 50.0 µM (retest, dose inferred, filed as 5.0)

Measured: growth inhibition

CCS(=O)(=O)Nc1ccc(Nc2c3ccccc3nc3ccccc23)c(OC)c1
inactive: [1]; at 1.2 µM 62% | [2]; at 1.2 µM -36% | [2]; at 3.7 µM -42% | [2]; at 11.0 µM -38% | [2]; at 33.0 µM -4% | [2]; at 100.0 µM 62% | [3]; at 1.2 µM -1% | [3]; at 3.7 µM 17% | [3]; at 11.0 µM 48% | [4]; at 1.2 µM -28% | [4]; at 3.7 µM -35% | [4]; at 11.0 µM -28% | [4]; at 33.0 µM 3% | [4]; at 100.0 µM 64% | [5]; at 1.2 µM 51% | [5]; at 50.0 µM 24.7% | [6]; at 1.2 µM -42% | [6]; at 3.7 µM -32% | [6]; [17] 12% | [6]; at 11.0 µM 7% | [6]; at 33.0 µM 69% | [6]; at 50.0 µM 11.8% | [7]; at 1.2 µM -40% | [7]; at 3.7 µM -36% | [7]; at 11.0 µM -26% | [7]; at 33.0 µM 5% | [8]; [17] 49% | [9]; at 1.2 µM -8% | [9]; at 3.7 µM -35% | [9]; at 11.0 µM -2% | [9]; at 33.0 µM 29% | [9]; at 100.0 µM 59% | [10]; [17] 43% | [10]; at 50.0 µM 53.4% | [11]; at 1.2 µM -50% | [11]; at 3.7 µM -32% | [11]; [17] 42% | [11]; at 11.0 µM -36% | [11]; at 33.0 µM 3% | [11]; [18] 65% | [11]; at 50.0 µM 50.5% | [11]; at 100.0 µM 67% | [12]; at 1.2 µM -47% | [12]; at 3.7 µM -47% | [12]; at 11.0 µM -42% | [12]; at 33.0 µM -1% | [12]; at 100.0 µM 56% | [13]; at 1.2 µM -57% | [13]; at 3.7 µM -33% | [13]; at 11.0 µM -24% | [13]; at 33.0 µM 17% | [14]; at 1.2 µM -14% | [14]; at 3.7 µM -11% | [14]; at 11.0 µM -7% | [14]; at 33.0 µM 36% | [15]; at 50.0 µM 36% | [16]; at 1.2 µM -21% | [16]; at 3.7 µM -12% | [16]; at 11.0 µM -18% | [16]; at 33.0 µM 23%
active: [1]; at 3.7 µM 82% | [1]; at 11.0 µM 88% | [1]; at 33.0 µM 90% | [1]; at 100.0 µM 93% | [3]; at 33.0 µM 77% | [3]; at 100.0 µM 84% | [5]; at 3.7 µM 79% | [5]; [17] 86% | [5]; at 11.0 µM 86% | [5]; at 33.0 µM 91% | [5]; [18] 99% | [5]; at 100.0 µM 92% | [6]; [18] 96% | [6]; at 100.0 µM 89% | [7]; at 100.0 µM 74% | [8]; [18] 98% | [8]; at 50.0 µM 80.8% | [10]; [18] 84% | [13]; at 100.0 µM 74% | [14]; at 100.0 µM 76% | [15]; [17] 77% | [15]; [18] 97% | [16]; at 100.0 µM 74%

COC(=O)c1ccccc1N=NNc1cccc(SC)c1
active: [1]; at 33.0 µM 89% | [1]; at 100.0 µM 88% | [2]; at 33.0 µM 90% | [2]; at 100.0 µM 88% | [4]; at 33.0 µM 92% | [4]; at 100.0 µM 88% | [5]; at 33.0 µM 93% | [5]; at 50.0 µM 86.8% | [5]; at 100.0 µM 87% | [6]; at 33.0 µM 93% | [6]; at 50.0 µM 85.7% | [6]; at 100.0 µM 89% | [7]; at 33.0 µM 93% | [7]; at 100.0 µM 87% | [8]; [18] 94% | [8]; at 50.0 µM 88.8% | [9]; at 33.0 µM 93% | [9]; at 100.0 µM 85% | [10]; [18] 87% | [10]; at 50.0 µM 86% | [11]; at 33.0 µM 94% | [11]; [18] 87% | [11]; at 50.0 µM 85.9% | [11]; at 100.0 µM 89% | [12]; at 33.0 µM 93% | [12]; at 100.0 µM 89% | [13]; at 33.0 µM 94% | [13]; at 100.0 µM 88% | [14]; at 33.0 µM 93% | [14]; at 100.0 µM 84% | [15]; at 50.0 µM 85.2% | [16]; at 33.0 µM 94% | [16]; at 100.0 µM 89%
inactive: [1]; at 1.2 µM 11% | [1]; at 3.7 µM 13% | [1]; at 11.0 µM 23% | [2]; at 1.2 µM -14% | [2]; at 3.7 µM -31% | [2]; at 11.0 µM -27% | [3]; at 1.2 µM 9% | [3]; at 3.7 µM 21% | [3]; at 11.0 µM 39% | [3]; at 33.0 µM 47% | [3]; at 100.0 µM 36% | [4]; at 1.2 µM -16% | [4]; at 3.7 µM -18% | [4]; at 11.0 µM -3% | [5]; at 1.2 µM 12% | [5]; at 3.7 µM 16% | [5]; [17] 30% | [5]; at 11.0 µM 28% | [5]; [18] 41% | [6]; at 1.2 µM 1% | [6]; at 3.7 µM 9% | [6]; [17] 40% | [6]; at 11.0 µM 19% | [6]; [18] 39% | [7]; at 1.2 µM -11% | [7]; at 3.7 µM -21% | [7]; at 11.0 µM -6% | [8]; [17] 1% | [9]; at 1.2 µM -17% | [9]; at 3.7 µM 12% | [9]; at 11.0 µM -9% | [10]; [17] 42% | [11]; at 1.2 µM 12% | [11]; at 3.7 µM 6% | [11]; [17] 3% | [11]; at 11.0 µM 25% | [12]; at 1.2 µM -11% | [12]; at 3.7 µM -18% | [12]; at 11.0 µM 8% | [13]; at 1.2 µM 2% | [13]; at 3.7 µM 4% | [13]; at 11.0 µM 17% | [14]; at 1.2 µM -6% | [14]; at 3.7 µM -13% | [14]; at 11.0 µM 16% | [15]; [17] 21% | [15]; [18] 36% | [16]; at 1.2 µM -10% | [16]; at 3.7 µM -13% | [16]; at 11.0 µM 11%
